Data from the supplement of paper PMC6522484.
± gives the standard deviation of the averaged measurements.

What was measured:
DLD1 [1] = assay: cell viability (CellTiter-Glo) relative to plate median (fraction of plate median); higher = more viable cells; conditions: 5 µM; treatment time 24 h; reporter: 7TFP
Outline: (§1)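 Colorectal cancer cell lines stably carrying lentiviral TCF/Wnt firefly luciferase reporters (7TFP or TCF4/Wnt) were plated in 384-well plates and, 24 h later, given library compounds at a final 5 µM for 24 h. Firefly luciferase or CellTiterGlo luminescence was read on parallel plates with a Tecan F500 reader. Each well's signal was normalised to the plate median in webcellHTS2 (additive, without log transformation). Values are the mean of two independent replicates.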

HCT116 = assay: as above; conditions: 5 µM; treatment time 24 h; reporter: TCF4/Wnt
Outline: as §1

SW480 [2] = assay: as above; conditions: 5 µM; treatment time 24 h; reporter: 7TFP
Outline: as §1

DLD1 [3] = assay: TCF/Wnt firefly luciferase reporter signal relative to plate median (fraction of plate median); higher = higher Wnt reporter signal; conditions: 5 µM; treatment time 24 h; reporter: 7TFP
Outline: as §1

SW480 [4] = assay: as above; conditions: 5 µM; treatment time 24 h; reporter: 7TFP
Outline: as §1

## CCOC(=O)c1c(C)c(Cl)c(O)c(Cl)c1O
DLD1 [1]
  cell viability: 0.991 ± 0.042
HCT116
  cell viability: 0.987 ± 0.013
SW480 [2]
  cell viability: 0.9025 ± 0.0078
DLD1 [3]
  TCF/Wnt firefly luciferase reporter signal: 0.966 ± 0.013
SW480 [4]
  TCF/Wnt firefly luciferase reporter signal: 0.994 ± 0.052

## CN(C)CCN(Cc1cccs1)c1ccccn1
DLD1 [1]
  cell viability: 1.08 ± 0.028
HCT116
  cell viability: 1.04 ± 0.18
SW480 [2]
  cell viability: 1 ± 0.015
DLD1 [3]
  TCF/Wnt firefly luciferase reporter signal: 1.01 ± 0.056
SW480 [4]
  TCF/Wnt firefly luciferase reporter signal: 1.03 ± 0.028

## C=CC(C1=CC(=O)C(OC)=CC1=O)c1ccccc1 (stereo not given)
DLD1 [1]
  cell viability: 0.983 ± 0.0014
HCT116
  cell viability: 1.05 ± 0.042
SW480 [2]
  cell viability: 1.03 ± 0.021
DLD1 [3]
  TCF/Wnt firefly luciferase reporter signal: 0.985 ± 0.079
SW480 [4]
  TCF/Wnt firefly luciferase reporter signal: 1.01 ± 0.054

## O=C(O)c1cccnc1C(=O)O
DLD1 [1]
  cell viability: 1.07 ± 0.021
HCT116
  cell viability: 1.095 ± 0.0071
SW480 [2]
  cell viability: 1.03 ± 0.014
DLD1 [3]
  TCF/Wnt firefly luciferase reporter signal: 1.04 ± 0.15
SW480 [4]
  TCF/Wnt firefly luciferase reporter signal: 1.1 ± 0.085

## CCCn1c(=O)c2[nH]c(C3CCCC3)nc2n(CCC)c1=O
DLD1 [1]
  cell viability: 0.998 ± 0.059
HCT116
  cell viability: 1.03 ± 0.047
SW480 [2]
  cell viability: 1.02 ± 0.037
DLD1 [3]
  TCF/Wnt firefly luciferase reporter signal: 1.04 ± 0.16
SW480 [4]
  TCF/Wnt firefly luciferase reporter signal: 0.968 ± 0.073

## CCN1CCCC(OC(=O)C(c2ccccc2)c2ccccc2)C1 (stereo not given)
DLD1 [1]
  cell viability: 0.981
HCT116
  cell viability: 1.01
SW480 [2]
  cell viability: 0.953 ± 0.025
DLD1 [3]
  TCF/Wnt firefly luciferase reporter signal: 0.941 ± 0.076
SW480 [4]
  TCF/Wnt firefly luciferase reporter signal: 1.01 ± 0.07

## CC1(C)C(=O)[C@H]2C[C@]3(O)C4=CC(=O)O[C@@H](c5ccoc5)[C@@]4(C)CCC3[C@](C)(C2=O)[C@H]1CC(=O)O (stereo not given in full)
DLD1 [1]
  cell viability: 1.085 ± 0.0071
HCT116
  cell viability: 1.1 ± 0.064
SW480 [2]
  cell viability: 1.05 ± 0.028
DLD1 [3]
  TCF/Wnt firefly luciferase reporter signal: 1.11 ± 0.099
SW480 [4]
  TCF/Wnt firefly luciferase reporter signal: 0.972 ± 0.083

## CC1=Nc2ccc(Cl)cc2S(=O)(=O)N1
DLD1 [1]
  cell viability: 0.946 ± 0.016
HCT116
  cell viability: 1.06 ± 0.12
SW480 [2]
  cell viability: 0.975 ± 0.05
DLD1 [3]
  TCF/Wnt firefly luciferase reporter signal: 1.135 ± 0.0071
SW480 [4]
  TCF/Wnt firefly luciferase reporter signal: 0.86 ± 0.14

## O=c1c(O)c(-c2ccc(O)c(O)c2)oc2cc(O)cc(O)c12
DLD1 [1]
  cell viability: 0.9445 ± 0.00071
HCT116
  cell viability: 0.9265 ± 0.0021
SW480 [2]
  cell viability: 1 ± 0.036
DLD1 [3]
  TCF/Wnt firefly luciferase reporter signal: 0.936 ± 0.062
SW480 [4]
  TCF/Wnt firefly luciferase reporter signal: 0.983 ± 0.067

## COc1ccc(C(C)=O)c(OC)c1
DLD1 [1]
  cell viability: 0.971 ± 0.056
HCT116
  cell viability: 0.963 ± 0.15
SW480 [2]
  cell viability: 0.9765 ± 0.00071
DLD1 [3]
  TCF/Wnt firefly luciferase reporter signal: 0.864 ± 0.044
SW480 [4]
  TCF/Wnt firefly luciferase reporter signal: 1.03 ± 0.16

## CCN(CC)CCCC(C)Nc1c2ccc(Cl)cc2nc2ccc(OC)cc12 (stereo not given)
DLD1 [1]
  cell viability: 1.02 ± 0.014
HCT116
  cell viability: 0.886 ± 0.19
SW480 [2]
  cell viability: 1.05 ± 0.014
DLD1 [3]
  TCF/Wnt firefly luciferase reporter signal: 1.11 ± 0.042
SW480 [4]
  TCF/Wnt firefly luciferase reporter signal: 0.888 ± 0.036

## CC1=CCc2c(cc3oc(C)cc(=O)c3c2O)OC1
DLD1 [1]
  cell viability: 1 ± 0.084
HCT116
  cell viability: 1.02 ± 0.033
SW480 [2]
  cell viability: 1.06 ± 0.071
DLD1 [3]
  TCF/Wnt firefly luciferase reporter signal: 1.18 ± 0.15
SW480 [4]
  TCF/Wnt firefly luciferase reporter signal: 1.11 ± 0.085

## O=C(O)C1=CC(=C(c2ccc(O)c(C(=O)O)c2)c2ccc(O)c(C(=O)O)c2)C=CC1=O
DLD1 [1]
  cell viability: 1.03 ± 0.14
HCT116
  cell viability: 1.03 ± 0.028
SW480 [2]
  cell viability: 1.06 ± 0.05
DLD1 [3]
  TCF/Wnt firefly luciferase reporter signal: 0.996 ± 0.09
SW480 [4]
  TCF/Wnt firefly luciferase reporter signal: 1.01 ± 0.049

## COc1ccc(-c2cc(=O)c3c(O)c(OC)c(OC)c(OC)c3o2)cc1OC
DLD1 [1]
  cell viability: 1.07 ± 0.085
HCT116
  cell viability: 1.19 ± 0.11
SW480 [2]
  cell viability: 1.15 ± 0.18
DLD1 [3]
  TCF/Wnt firefly luciferase reporter signal: 0.964 ± 0.065
SW480 [4]
  TCF/Wnt firefly luciferase reporter signal: 0.967 ± 0.2

## C[C@H]1COC2=C1C(=O)C(=O)c1c2ccc2c1CCCC2(C)C
DLD1 [1]
  cell viability: 1.15 ± 0.2
HCT116
  cell viability: 1.12 ± 0.042
SW480 [2]
  cell viability: 1.08 ± 0.014
DLD1 [3]
  TCF/Wnt firefly luciferase reporter signal: 1.05 ± 0.096
SW480 [4]
  TCF/Wnt firefly luciferase reporter signal: 0.906 ± 0.12

## Oc1ccc2c(c1)O[C@H](c1ccc(O)c(O)c1)[C@@H](O)C2
DLD1 [1]
  cell viability: 1.07 ± 0.014
HCT116
  cell viability: 1.04 ± 0.028
SW480 [2]
  cell viability: 1.05 ± 0.096
DLD1 [3]
  TCF/Wnt firefly luciferase reporter signal: 0.926 ± 0.058
SW480 [4]
  TCF/Wnt firefly luciferase reporter signal: 0.9675 ± 0.005

## O=c1cc(-c2ccccc2)oc2cc(O)cc(O)c12
DLD1 [1]
  cell viability: 1.01
HCT116
  cell viability: 1.02 ± 0.035
SW480 [2]
  cell viability: 1.02 ± 0.045
DLD1 [3]
  TCF/Wnt firefly luciferase reporter signal: 1.03 ± 0.23
SW480 [4]
  TCF/Wnt firefly luciferase reporter signal: 1.09 ± 0.064

## N=C(N)NCCCCN
DLD1 [1]
  cell viability: 1 ± 0.054
HCT116
  cell viability: 1.15 ± 0.014
SW480 [2]
  cell viability: 1.02 ± 0.058
DLD1 [3]
  TCF/Wnt firefly luciferase reporter signal: 1.02 ± 0.04
SW480 [4]
  TCF/Wnt firefly luciferase reporter signal: 1.09 ± 0.071

## O=C1O[C@H]([C@@H](O)CO)C(O)=C1O
DLD1 [1]
  cell viability: 0.983 ± 0.024
HCT116
  cell viability: 1.02 ± 0.12
SW480 [2]
  cell viability: 1.01 ± 0.035
DLD1 [3]
  TCF/Wnt firefly luciferase reporter signal: 0.87 ± 0.069
SW480 [4]
  TCF/Wnt firefly luciferase reporter signal: 0.969 ± 0.073

## COc1cccc2c1C(=O)c1c(O)c3c(c(O)c1C2=O)C[C@@](O)(C(C)=O)C[C@@H]3O[C@H]1C[C@H](N)[C@H](O)[C@H](C)O1
DLD1 [1]
  cell viability: 0.958 ± 0.027
HCT116
  cell viability: 0.575 ± 0.037
SW480 [2]
  cell viability: 1.03 ± 0.1
DLD1 [3]
  TCF/Wnt firefly luciferase reporter signal: 0.781 ± 0.21
SW480 [4]
  TCF/Wnt firefly luciferase reporter signal: 0.564 ± 0.26

## CCN(CC)CCNC(=O)c1cc(Br)c(N)cc1OC
DLD1 [1]
  cell viability: 1.02 ± 0.081
HCT116
  cell viability: 1.07 ± 0.028
SW480 [2]
  cell viability: 1.02 ± 0.047
DLD1 [3]
  TCF/Wnt firefly luciferase reporter signal: 0.985 ± 0.05
SW480 [4]
  TCF/Wnt firefly luciferase reporter signal: 1.16 ± 0.078

## CC(C)CCC[C@@H](C)[C@H]1CC[C@H]2[C@@H]3CC=C4C[C@@H](O)CC[C@]4(C)[C@H]3CC[C@]12C
DLD1 [1]
  cell viability: 1.03 ± 0.067
HCT116
  cell viability: 1 ± 0.11
SW480 [2]
  cell viability: 1.015 ± 0.0071
DLD1 [3]
  TCF/Wnt firefly luciferase reporter signal: 1.05 ± 0.081
SW480 [4]
  TCF/Wnt firefly luciferase reporter signal: 1.04 ± 0.042

## CC(C(=O)O)c1cccc(C(=O)c2ccccc2)c1 (stereo not given)
DLD1 [1]
  cell viability: 1.14 ± 0.13
HCT116
  cell viability: 0.931 ± 0.035
SW480 [2]
  cell viability: 1.04 ± 0.028
DLD1 [3]
  TCF/Wnt firefly luciferase reporter signal: 0.9355 ± 0.0064
SW480 [4]
  TCF/Wnt firefly luciferase reporter signal: 1.03 ± 0.014

## C[N+](C)(C)CCOP(=O)(O)OP(=O)([O-])OC[C@H]1O[C@@H](n2ccc(N)nc2=O)[C@H](O)[C@@H]1O
DLD1 [1]
  cell viability: 0.923 ± 0.1
HCT116
  cell viability: 0.942 ± 0.016
SW480 [2]
  cell viability: 1.01 ± 0.017
DLD1 [3]
  TCF/Wnt firefly luciferase reporter signal: 1.01 ± 0.096
SW480 [4]
  TCF/Wnt firefly luciferase reporter signal: 1.04 ± 0.028

## NC(=O)c1cc[n+](CC2=C(C(=O)O)N3C(=O)[C@@H](NC(=O)[C@@H](c4ccccc4)S(=O)(=O)[O-])[C@H]3SC2)cc1
DLD1 [1]
  cell viability: 1.01 ± 0.055
HCT116
  cell viability: 0.983 ± 0.067
SW480 [2]
  cell viability: 1.07 ± 0.085
DLD1 [3]
  TCF/Wnt firefly luciferase reporter signal: 0.967 ± 0.17
SW480 [4]
  TCF/Wnt firefly luciferase reporter signal: 0.9605 ± 0.0078

## O=C1CN(/N=C/c2ccc([N+](=O)[O-])o2)C(=O)N1
DLD1 [1]
  cell viability: 1.03 ± 0.11
HCT116
  cell viability: 1.02 ± 0.037
SW480 [2]
  cell viability: 0.949
DLD1 [3]
  TCF/Wnt firefly luciferase reporter signal: 0.954 ± 0.043
SW480 [4]
  TCF/Wnt firefly luciferase reporter signal: 0.995 ± 0.12

## CC1(C)S[C@@H]2[C@H](NC(=O)[C@H](NC(=O)N3CCNC3=O)c3ccccc3)C(=O)N2[C@H]1C(=O)O
DLD1 [1]
  cell viability: 1.07 ± 0.014
HCT116
  cell viability: 0.988 ± 0.0042
SW480 [2]
  cell viability: 0.956 ± 0.046
DLD1 [3]
  TCF/Wnt firefly luciferase reporter signal: 0.903 ± 0.0099
SW480 [4]
  TCF/Wnt firefly luciferase reporter signal: 0.919 ± 0.053

## CCN(CC)C(=O)N1CCN(C)CC1
DLD1 [1]
  cell viability: 0.9275 ± 0.0035
HCT116
  cell viability: 0.89 ± 0.079
SW480 [2]
  cell viability: 1.03 ± 0.021
DLD1 [3]
  TCF/Wnt firefly luciferase reporter signal: 0.981 ± 0.098
SW480 [4]
  TCF/Wnt firefly luciferase reporter signal: 1.09 ± 0.021
